Source: PubChem (several laboratories)
CSC inhib – cancer stem cell inhibition. 1.1% of 300,000 active. inhibition, % at 7.5 µM. cancer stem cell-like cells viability, luminescence; in the data active = inhibition above about 75%; inconclusive = no clear call, values can overlap the other calls; tested in HMLE shEcad cells
Gli-Sufu block – blocks Gli-Sufu signaling in a luciferase reporter; Sufu-KO-LIGHT fibroblasts, Gli luciferase reporter luminescence; 0.74% of 340,000 active; inhibition, % at 5 µM;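 active = inhibition above about 55%, limit read from the data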;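 also: 0% = DMSO-treated cells and 100% = wells with medium but no cells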
PAX8 reporter – PAX8 transcriptional activity inhibition. AID 652154. 1.2% of 360,000 active. RMG-I TPO-luciferase reporter, SteadyGlo, 24 h. inhibition, % at 12.6 µM;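 active = mean replicate inhibition at least 60% with every replicate also reaching 60%; inconclusive = only one of the two criteria is met; inactive = mean below 60% and not all replicates reaching 60%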;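 also: luciferase light reporting Pax8 driven TPO promoter activity; plate controls were median of neutral control wells for no effect and mitoxantrone controls for full effect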
Beta apoptosis – blocks beta cell apoptosis. 0.8% of 300,000 active. protection from apoptosis, % (test concentration not listed). INS-1E cytokine-induced death, ATP luminescence, 48 h; percent of positive-control rescue, neutral wells zero;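 active = Every replicate reaches about 75%, or at least half do and their mean reaches it too, limit read from the data; inconclusive = At least half of replicates reach the limit but their mean does not; inactive = Under half of replicates reach the limit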;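 also: 0% = cytokine-treated negative control wells and 100% = positive control rescue; higher means more ATP so stronger rescue from cytokine killing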
Mdm2-MdmX inh – inhibitors of human Mdm2/MdmX interaction. SaOS-2 split-luciferase Mdm2/MdmX complementation, luminescence. inhibition, % at 8 µM. 3% of 330,000 active;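 active = inhibition of at least 50% at 8 µM in the primary screen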
Target sequence (O15151 whole entry, looked up): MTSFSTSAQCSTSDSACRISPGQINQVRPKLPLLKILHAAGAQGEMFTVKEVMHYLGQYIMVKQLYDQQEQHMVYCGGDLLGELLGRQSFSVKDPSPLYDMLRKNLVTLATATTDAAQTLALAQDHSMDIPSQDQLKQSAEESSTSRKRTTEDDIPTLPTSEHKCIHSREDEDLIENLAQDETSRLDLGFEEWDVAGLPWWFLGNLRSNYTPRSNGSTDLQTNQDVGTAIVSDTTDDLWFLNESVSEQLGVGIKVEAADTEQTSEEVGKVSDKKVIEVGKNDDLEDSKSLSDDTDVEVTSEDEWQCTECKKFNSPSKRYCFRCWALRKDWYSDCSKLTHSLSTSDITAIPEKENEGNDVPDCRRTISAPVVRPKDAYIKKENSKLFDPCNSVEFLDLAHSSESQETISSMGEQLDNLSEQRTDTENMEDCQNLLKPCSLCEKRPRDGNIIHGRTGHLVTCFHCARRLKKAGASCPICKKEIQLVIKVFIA
Target sequence (Q00987 whole entry, looked up): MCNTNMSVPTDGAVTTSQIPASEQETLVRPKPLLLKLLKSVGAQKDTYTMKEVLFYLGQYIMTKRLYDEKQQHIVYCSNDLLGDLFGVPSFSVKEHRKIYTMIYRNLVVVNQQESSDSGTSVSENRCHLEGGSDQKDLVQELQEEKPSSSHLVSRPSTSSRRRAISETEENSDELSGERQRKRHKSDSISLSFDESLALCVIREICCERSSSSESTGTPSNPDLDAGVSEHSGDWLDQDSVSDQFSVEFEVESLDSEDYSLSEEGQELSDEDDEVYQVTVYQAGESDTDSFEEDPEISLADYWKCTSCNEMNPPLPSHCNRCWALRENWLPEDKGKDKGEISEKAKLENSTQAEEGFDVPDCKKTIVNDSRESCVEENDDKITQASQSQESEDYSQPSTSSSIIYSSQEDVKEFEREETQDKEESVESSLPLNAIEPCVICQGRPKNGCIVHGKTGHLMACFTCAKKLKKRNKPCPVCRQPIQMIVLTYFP
Shn3 3UTR inh – inhibitors of Schnurri-3 3'UTR reporter in osteoblasts; Clone20 osteoblast Shn3 3'UTR firefly luciferase, 24 h; inhibition, % at 12.5 µM; 0.52% of 360,000 active;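 active = mean inhibition of at least 75% with every replicate also reaching 75%; inconclusive = mean inhibition at least 75% but some replicate below; inactive = mean inhibition below 75%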;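 also: 0% = median of neutral control wells and 100% = pilot-screen positive control compound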
Mdm2-MdmX conf – human Mdm2/MdmX binding inhibition, confirmed | inhibition, % at 8 µM | shares compounds with Mdm2-MdmX inh | 55% of 10,000 active | luminescent assay | AID 489028; in the data active = inhibition above about 40%
FLuc counter – inhibits full-length luciferase, flagging false Mdm2/MdmX hits; 77% of 6,200 active; SaOS-2 full-length luciferase counterscreen, luminescence; inhibition, % at 8 µM; shares compounds with Mdm2-MdmX inh;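 active = mean inhibition at 8 µM reaching about 37%, which flags the compound as non-specific, limit read from the data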;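 also: p53-null SaOS-2 cells with luciferase driven by a doxycycline-inducible promoter; compound on cells about two nights before reading with doxycycline added after day one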
Active calls of the source: *. A selection: hits, their analogues and other compounds. The true share with any hit is near 4%.

What do the screens show for `CCC(=O)NC(c1cc(Cl)c2cccnc2c1O)C(C)C` (stereo unspecified)?
CSC inhib: 34.5; Gli-Sufu block: 5.5; PAX8 reporter: 46.4; Beta apoptosis: 104.7*; Mdm2-MdmX inh: 52.6*; Shn3 3UTR inh: 69.4; Mdm2-MdmX conf: 53.2*; FLuc counter: 10.0

How did CCCNC(=O)Nc1ccc2c(c1)C(=O)N(C)C[C@@H](OC)[C@@H](C)CN(C(C)=O)[C@@H](C)CO2 do in these assays?
PAX8 reporter: -9.2

Results for CCn1c(=O)n(CC)c2cc(NS(=O)(=O)c3ccccc3)ccc21 ?
CSC inhib: -1.6; Gli-Sufu block: 16.5; PAX8 reporter: -0.9; Beta apoptosis: -3.4; Mdm2-MdmX inh: 27.8; Shn3 3UTR inh: -4.7

Results for CCCCCCc1cc2cc(/C(N)=N/NC(=O)c3ccncc3)c(=O)oc2cc1O ?
CSC inhib: 38.9; Gli-Sufu block: 6.8; Beta apoptosis: 6.0; Mdm2-MdmX inh: 65.3*; Shn3 3UTR inh: 16.9; Mdm2-MdmX conf: 18.6

What do the screens show for `O=C(Cc1ccc([N+](=O)[O-])cc1)Nc1ccc2c(c1)C(=O)NC2=O`?
CSC inhib: 8.2; Gli-Sufu block: -6.4; PAX8 reporter: -3.2; Beta apoptosis: 0.8; Mdm2-MdmX inh: 14.9; Shn3 3UTR inh: 0.0

What do the screens show for `CC(C)(C)NC(=O)NC(=O)CN1CCN(c2ccccc2)CC1`?
CSC inhib: -14.7; Gli-Sufu block: 4.2; PAX8 reporter: 19.3; Beta apoptosis: -4.6; Mdm2-MdmX inh: 13.2; Shn3 3UTR inh: 6.5

How did CCCCN1CC(COCc2ccccc2)Oc2cccc(Oc3ccccc3)c2S1(=O)=O (stereo unspecified) do in these assays?
Gli-Sufu block: -10.5; PAX8 reporter: 37.4; Shn3 3UTR inh: 24.8

Results for O=C(/C=C/c1cccc([N+](=O)[O-])c1)n1cnc2ccccc21 ?
Gli-Sufu block: 15.6; PAX8 reporter: 18.6; Mdm2-MdmX inh: 100.3*; Shn3 3UTR inh: 91.9*; Mdm2-MdmX conf: 93.8*; FLuc counter: 24.6

Results for C[C@H]1CCCCO[C@H](CN(C)Cc2ccccc2)[C@@H](C)CN([C@@H](C)CO)C(=O)c2cc(NC(=O)Cc3ccccc3)ccc2O1 ?
PAX8 reporter: -29.3

Results for O=C(C[C@H]1CC[C@H](NC(=O)Nc2cc(F)ccc2F)[C@H](CO)O1)Nc1ccc(-c2ccccc2)cc1 ?
PAX8 reporter: -8.2

What do the screens show for `O=C1CC(=Nc2ccccc2)NN1c1ccccc1`?
CSC inhib: 129.7*; Gli-Sufu block: -1.4; Beta apoptosis: 20.9; Mdm2-MdmX inh: 58.4*; Shn3 3UTR inh: 2.7; Mdm2-MdmX conf: 0.9

What do the screens show for `C[C@H](CO)N1C[C@H](C)[C@H](CN(C)C)Oc2cc(-c3cccc(C#N)c3)ccc2S1(=O)=O`?
PAX8 reporter: -21.7

How did CCOc1cc(/C=C/C(=O)Nc2ccc(C(=O)NCCN(CC)CC)cc2)ccc1OCC(C)C do in these assays?
CSC inhib: -10.9; Gli-Sufu block: 13.6; PAX8 reporter: 78.3*; Beta apoptosis: 19.9; Mdm2-MdmX inh: 94.3*; Shn3 3UTR inh: 37.1; Mdm2-MdmX conf: 28.1

How did COc1ccc(/C=N/Nc2nc(Nc3ccccc3)nc(N3CCCC3)n2)cc1[N+](=O)[O-] do in these assays?
CSC inhib: 37.3; Gli-Sufu block: 10.1; PAX8 reporter: 22.3; Mdm2-MdmX inh: 97.4*; Shn3 3UTR inh: 13.1; Mdm2-MdmX conf: 92.5*; FLuc counter: 60.8*

What do the screens show for `O=[N+]([O-])c1ccc(Nc2ccccc2)c2nonc12`?
CSC inhib: -3.6; Gli-Sufu block: 4.4; PAX8 reporter: -18.5; Beta apoptosis: 13.5; Mdm2-MdmX inh: -0.3; Shn3 3UTR inh: -37.7

What do the screens show for `CN(C)C=Nc1ncc2c3ccccc3n(CCN(C)C)c2c1C#N`?
CSC inhib: 6.6; Gli-Sufu block: 3.5; Beta apoptosis: -3.7; Mdm2-MdmX inh: 60.3*; Shn3 3UTR inh: -1.0; Mdm2-MdmX conf: 61.5*; FLuc counter: 21.8

What do the screens show for `Cc1cccc2cc(C(c3nnnn3Cc3ccccc3)N3CCCc4ccccc43)c(=O)[nH]c12` (stereo unspecified)?
Gli-Sufu block: 0.2; Beta apoptosis: -6.6; Mdm2-MdmX inh: 87.6*; Shn3 3UTR inh: 14.4; Mdm2-MdmX conf: 1.7

What do the screens show for `Cc1ccc(C2(C)NC(=O)N(CC(=O)Nc3nc(-c4ccccn4)cs3)C2=O)cc1` (stereo unspecified)?
CSC inhib: -11.0; Gli-Sufu block: 1.0; PAX8 reporter: 16.5; Mdm2-MdmX inh: 59.1*; Shn3 3UTR inh: 62.5; Mdm2-MdmX conf: 49.4*; FLuc counter: 63.9*

What do the screens show for `O=C(Nc1ccc2c(c1)OCCO2)c1cc(-c2ccccn2)nc2ccc(Br)cc12`?
CSC inhib: -3.0; Gli-Sufu block: 5.0; PAX8 reporter: -4.2; Beta apoptosis: -0.5; Mdm2-MdmX inh: 74.0*; Shn3 3UTR inh: 22.7; Mdm2-MdmX conf: 40.7*; FLuc counter: 72.3*

Results for O=C(C[C@@H]1C[C@H]2c3cc(NC(=O)Nc4ccccc4F)ccc3O[C@H]2[C@H](CO)O1)NCc1cc(F)ccc1F ?
PAX8 reporter: 37.4

Results for Cc1nn(C)c(C)c1CNC(=O)c1cnn2c1NC(c1ccccc1)CC2C(F)(F)F (stereo unspecified) ?
CSC inhib: -1.1; Gli-Sufu block: 3.8; Beta apoptosis: -4.7; Mdm2-MdmX inh: -8.5; Shn3 3UTR inh: 19.7

What do the screens show for `COc1ccc(C(=O)Nc2cccc(NC(=O)c3cccs3)c2)cc1`?
CSC inhib: 7.0; Gli-Sufu block: -13.0; PAX8 reporter: 1.4; Beta apoptosis: -1.4; Mdm2-MdmX inh: 3.6; Shn3 3UTR inh: 15.5

How did CCCC(=O)NC(NC(=S)Nc1ccc(N=Nc2ccccc2)cc1)C(Cl)(Cl)Cl (stereo unspecified) do in these assays?
CSC inhib: 119.1*; Gli-Sufu block: 35.6; PAX8 reporter: 64.1*; Beta apoptosis: 109.0*; Mdm2-MdmX inh: 86.2*; Shn3 3UTR inh: 56.6; Mdm2-MdmX conf: 89.1*; FLuc counter: 32.4

Results for Cc1cccc(CSc2nc(N)c(C#N)c(-c3cccs3)c2C#N)c1 ?
CSC inhib: 4.7; Gli-Sufu block: 10.0; Beta apoptosis: 13.1; Mdm2-MdmX inh: 30.3; Shn3 3UTR inh: 47.3

Results for CO[C@@H]1CN(C)C(=O)c2ccc(NC(C)=O)cc2OC[C@H](C)N(C(=O)c2ccc(F)cc2)C[C@@H]1C ?
PAX8 reporter: 12.1
